Bioassay records: PubChem, National Center for Advancing Translational Sciences (NCATS)
TDP1 cell noCPT = qHTS for Inhibitors of human tyrosyl-DNA phosphodiesterase 1 (TDP1): qHTS in cells in absence of CPT. DT40 Tdp1-/- hTDP1 cells, no CPT, ATP luminescence, 48 h. Potency, µM (highest dose often 46.2 µM), inactives show at the top dose activity change, negative = growth inhibition, most hits filed as inhibitors. 420,000 tested, 15% active. AID 686978, 2013; further: potency means the concentration at half of the fitted maximal effect; nearly all actives have a fitted effect of over 55% in size
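Growth of hTDP1-complemented DT40 Tdp1-knockout cells is measured by ATP luminescence after at least 48 hr compound exposure at 37 °C, with DMSO substituting for the 20 nM CPT used in the parallel screen.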
CtBP-E1A blk = inhibitors of CtBP/E1A interaction. activity change, % (no concentration beside the values). AID 651724. 340,000 tested, 0.49% active. AlphaScreen GST-E1A/His-CtBP binding, 1536-well; hits give low values; in the data active means activity change below about -65%; inconclusive means mostly about -30% to -63%
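Steps: dispense buffer (Tris pH 8.0, NaCl 300 mM, TCEP 1 mM, BSA, Tween 20); add 5X protein mix (GST-E1A, His-CtBP, 125 nM each); pin 23 nL compound; 2 h at 37 °C, dark; add 5X beads (50 ug/mL); 1 h; read.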
DT40 TDP1 CPT = DT40-hTDP1 cell growth loss with CPT; chicken DT40 Tdp1-/-;hTDP1 cells + 20 nM CPT, ATP luminescence, 48 h; Potency, µM (top dose mostly 46.2 µM), without a hit: at the top dose activity change, negative = growth inhibition, usual class: inhibitors; 420,000 tested, 12% active; AID 686979; further: potency means the concentration at half of the fitted maximal effect; nearly all actives have a fitted effect of over 55% in size
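Chicken DT40 Tdp1-/- cells complemented with human TDP1, 400 cells/well, exposed to compounds plus 20 nM camptothecin for at least 48 h at 37 C; viability read as ATP content by CellTiter-Glo luminescence.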
TDP1 inh = TDP1 (human) enzyme inhibition; 350,000 tested, 0.28% active; Potency, µM (top dose mostly 130 µM), for the others: at the highest dose activity change, negative = inhibition, most hits filed as inhibitors; Q9NUW8; recombinant TDP1, AlphaScreen DNA substrate cleavage; further: potency means the concentration at half of the fitted maximal effect; nearly all actives have a fitted effect of over 40% in size
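Tdp1 1 nM final; 15 min RT w/ cpd; substrate 15 nM, 5 min; beads 10 ug/ml, 10 min; AlphaScreen read. Neg ctrl: no enzyme.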
Six1-Eya2 blk = blocks human Six1 binding to Eya2; AlphaScreen GST-Six1/His-Eya2 binding, biochemical; hits give low values; 360,000 tested, 0.56% active; activity change, % (test concentration not listed); Q15475+O00167; in the data active means activity change below about -65%; inconclusive means mostly about -30% to -63%
Target sequence (O00167 whole entry, looked up): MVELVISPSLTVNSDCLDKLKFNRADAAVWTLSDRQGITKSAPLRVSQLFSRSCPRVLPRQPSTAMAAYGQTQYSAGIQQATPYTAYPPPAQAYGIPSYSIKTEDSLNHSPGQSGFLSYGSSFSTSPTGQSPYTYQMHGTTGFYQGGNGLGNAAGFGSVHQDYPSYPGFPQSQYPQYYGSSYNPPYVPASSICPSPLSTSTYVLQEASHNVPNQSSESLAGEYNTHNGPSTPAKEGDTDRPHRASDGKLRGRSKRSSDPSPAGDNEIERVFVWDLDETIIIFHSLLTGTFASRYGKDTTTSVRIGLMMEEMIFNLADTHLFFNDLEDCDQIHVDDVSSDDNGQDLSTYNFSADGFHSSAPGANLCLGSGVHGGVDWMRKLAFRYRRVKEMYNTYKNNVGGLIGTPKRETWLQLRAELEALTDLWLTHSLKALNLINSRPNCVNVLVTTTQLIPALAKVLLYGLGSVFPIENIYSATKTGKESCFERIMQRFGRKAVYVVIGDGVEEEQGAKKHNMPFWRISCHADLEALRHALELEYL
Target sequence (Q15475 whole entry, looked up): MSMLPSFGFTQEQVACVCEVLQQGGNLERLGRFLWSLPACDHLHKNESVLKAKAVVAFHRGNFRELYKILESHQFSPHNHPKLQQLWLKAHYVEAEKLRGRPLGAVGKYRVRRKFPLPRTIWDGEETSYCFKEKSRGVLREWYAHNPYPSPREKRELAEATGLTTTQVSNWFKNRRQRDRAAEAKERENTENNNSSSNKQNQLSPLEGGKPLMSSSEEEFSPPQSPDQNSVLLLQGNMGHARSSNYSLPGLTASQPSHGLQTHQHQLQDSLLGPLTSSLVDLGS
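Homogeneous AlphaScreen proximity assay pairing GST-Six1 with His-tagged Eya2 (added as 5X mix: 250 nM and 500 nM) in 50 mM Tris pH 8.0, 300 mM NaCl, 1 mM TCEP. Glutathione donor and nickel acceptor beads; 1 h, 37 °C, dark.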
IL1B secr inh = inhibitors of inflammasome signaling (IL-1 beta secretion). THP-1 LPS/ATP IL-1B secretion, AlphaLISA, 16 h; hits give low values. activity change, % at 57.5 µM. 360,000 tested, 4.7% active; in the data active means activity change below about -50%; inconclusive means mostly about -30% to -49%
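Secreted IL-1B measured by AlphaLISA bead assay after 16 h compound exposure of THP-1 cells; compounds (final up to 57.5 uM) added 1 h before LPS (250 ng/mL) and ATP (1.25 mM) stimulation; lower signal means less secretion.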
Starred values were filed as active, the others as inactive; [ ] = remark or other dose. Only some compounds are listed: those with a hit (about 18% of all), similar ones and a draw of the others. Unless noted, the call rests on the fitted dose curve; in most records, active means well fitted curve in the direction sought with a large enough effect; inconclusive means small, poorly fitted or top-dose-only effect, or another doubt; inactive means no such curve, though single readings can be large; an effect the other way counts as inactive or inconclusive. On the % scale 0 is the no-effect control and ±100 the full control effect.

Results for c1ccc(Cc2nnc3n2CCN(Cc2cnc(-c4ccccc4)s2)CC3)cc1 ?
TDP1 cell noCPT: -15%; DT40 TDP1 CPT: -20%

Results for COc1ccc(CN2CCN(C(=O)c3ccc(S(=O)(=O)NCc4ccco4)cc3)CC2)cc1 ?
TDP1 cell noCPT: 18µM*; CtBP-E1A blk: -25; DT40 TDP1 CPT: inconclusive; TDP1 inh: 3%; Six1-Eya2 blk: -7; IL1B secr inh: -1

Results for CC1=NNC(=O)/C1=C\c1cn(-c2ccccc2)nc1-c1ccc(Cl)cc1 ?
TDP1 cell noCPT: 5.2µM*; CtBP-E1A blk: 14; DT40 TDP1 CPT: 5.2µM*; TDP1 inh: 9%; Six1-Eya2 blk: 6; IL1B secr inh: -119*

How did CC1CC(C)CN(CC(=O)Nc2ccc3c(c2)OCCO3)C1 (stereo unspecified) do in these assays?
TDP1 cell noCPT: -19%; CtBP-E1A blk: -10; DT40 TDP1 CPT: 2%; TDP1 inh: -4%; Six1-Eya2 blk: -10; IL1B secr inh: inconclusive

Results for CNC(=O)/C(C#N)=C\c1cc(C)n(-c2ccc(N3CCOCC3)cc2)c1C ?
TDP1 cell noCPT: inconclusive; CtBP-E1A blk: 14; DT40 TDP1 CPT: inconclusive; TDP1 inh: 6%; Six1-Eya2 blk: 9; IL1B secr inh: 16

Results for Oc1ccc(/C(Cc2ccc3ccccc3n2)=N\Nc2ccccc2)c(O)c1 ?
TDP1 cell noCPT: 23µM*; CtBP-E1A blk: -13; DT40 TDP1 CPT: inconclusive; TDP1 inh: 5%; Six1-Eya2 blk: -16; IL1B secr inh: -98*

Results for COc1cccc(C(=O)NNC(=O)C(=O)Nc2ccc(OC)cc2OC)c1 ?
TDP1 cell noCPT: inconclusive; CtBP-E1A blk: -2; DT40 TDP1 CPT: inconclusive; Six1-Eya2 blk: 6; IL1B secr inh: 6

Results for Cc1ccc2oc(C(=O)N3CCC(O)(c4cccc(C(F)(F)F)c4)CC3)c(C)c2c1 ?
TDP1 cell noCPT: inconclusive; CtBP-E1A blk: 8; DT40 TDP1 CPT: 2%; TDP1 inh: 0%; Six1-Eya2 blk: 0; IL1B secr inh: -52*

What do the screens show for `C(=N\Nc1nc2ccccc2[nH]1)/c1ccccn1`?
TDP1 cell noCPT: 21µM*; DT40 TDP1 CPT: inconclusive; TDP1 inh: 9%; Six1-Eya2 blk: inconclusive; IL1B secr inh: 110

Results for CC(C)(C)c1ccc(S(=O)(=O)Nc2cccc(C3OCCCO3)c2)cc1 ?
TDP1 cell noCPT: 15µM*; CtBP-E1A blk: 6; DT40 TDP1 CPT: 15µM*; TDP1 inh: 0%; Six1-Eya2 blk: 1; IL1B secr inh: 0

Results for CCn1c(NC(=O)C2CCCCC2)nc2ccccc21 ?
TDP1 cell noCPT: 13µM*; CtBP-E1A blk: 3; DT40 TDP1 CPT: 18µM*; TDP1 inh: 5%; Six1-Eya2 blk: 6; IL1B secr inh: -12

What do the screens show for `Cc1cc2nn(-c3ccccc3)nc2cc1NC(=O)Cc1ccc(Cl)cc1`?
TDP1 cell noCPT: -6%; DT40 TDP1 CPT: 1%; TDP1 inh: 0%[12.3 µM]

What do the screens show for `Cc1ccc(Cl)cc1N1CCN(C(=O)c2ccc3c(c2)N(Cc2ccccc2F)C(=O)c2ccccc2S3(=O)=O)CC1`?
TDP1 cell noCPT: inconclusive; DT40 TDP1 CPT: -18%; TDP1 inh: 6%

Results for O=C1/C(=C/c2ccc(F)c(F)c2)CSc2sccc21 ?
TDP1 cell noCPT: inconclusive; CtBP-E1A blk: 12; DT40 TDP1 CPT: inconclusive; TDP1 inh: 3%; Six1-Eya2 blk: 9; IL1B secr inh: -18

What do the screens show for `C/C(=N\NC(=O)CSc1nc2ccccc2s1)c1cccnc1`?
TDP1 cell noCPT: inconclusive; CtBP-E1A blk: -1; DT40 TDP1 CPT: inconclusive; TDP1 inh: -5%; Six1-Eya2 blk: 2; IL1B secr inh: 24

Results for Cc1ccc(CNC(=O)[C@@H]2C[C@H]2[C@@H](NP(=O)(c2ccccc2)c2ccccc2)c2ccccc2)o1 ?
TDP1 inh: 8%

What do the screens show for `CC(=O)N1CCc2c(sc(NC(=O)c3ccc(S(=O)(=O)N(C)C)cc3)c2C#N)C1`?
TDP1 cell noCPT: 1%; CtBP-E1A blk: 2; DT40 TDP1 CPT: 23%; Six1-Eya2 blk: 5; IL1B secr inh: 36

What do the screens show for `O=C(Oc1c(CN2CCOCC2)cc(Cl)c2cccnc12)c1ccccc1`?
TDP1 cell noCPT: inconclusive; CtBP-E1A blk: -78*; DT40 TDP1 CPT: inconclusive; TDP1 inh: 6%; Six1-Eya2 blk: inconclusive; IL1B secr inh: inconclusive

What do the screens show for `CCOC(=O)c1cnc2c(CC)cccc2c1NCCN1CCOCC1`?
TDP1 cell noCPT: 23µM*; DT40 TDP1 CPT: inconclusive; Six1-Eya2 blk: 2; IL1B secr inh: inconclusive

Results for O=C(CSc1cccc[n+]1[O-])Nc1cc(Cl)ccc1[N+](=O)[O-] ?
TDP1 cell noCPT: inconclusive; CtBP-E1A blk: 2; DT40 TDP1 CPT: inconclusive; TDP1 inh: 1%; Six1-Eya2 blk: -7; IL1B secr inh: 5

What do the screens show for `Cc1nnc(SCc2cc(=O)[nH]c(N3CCN(C)CC3)n2)s1`?
TDP1 cell noCPT: -2%; CtBP-E1A blk: 10; DT40 TDP1 CPT: 9%; TDP1 inh: 4%; Six1-Eya2 blk: 1; IL1B secr inh: 1

How did O=C(CSc1ncnc2sc3c(c12)CCCC3)N1CCC(c2noc3ccc(F)cc23)CC1 do in these assays?
TDP1 cell noCPT: 10µM*; CtBP-E1A blk: 14; DT40 TDP1 CPT: 11µM*; TDP1 inh: 8%; Six1-Eya2 blk: 3; IL1B secr inh: 4

Results for N#CCCCSc1nnc(-c2ccc(Cl)cc2)n1-c1ccccc1 ?
TDP1 cell noCPT: inconclusive; CtBP-E1A blk: 12; DT40 TDP1 CPT: inconclusive; TDP1 inh: 0%; Six1-Eya2 blk: -4; IL1B secr inh: 3

What do the screens show for `O=C(C1COc2ccccc2O1)N1CCN(c2nc3ccc([N+](=O)[O-])cc3s2)CC1` (stereo unspecified)?
TDP1 cell noCPT: 23µM*; CtBP-E1A blk: -6; DT40 TDP1 CPT: inconclusive; Six1-Eya2 blk: 0; IL1B secr inh: -7

Results for COC(=O)c1sc2nc(C)nc(SCC(=O)Nc3sccc3C(N)=O)c2c1C ?
TDP1 cell noCPT: 16µM*; DT40 TDP1 CPT: 18µM*; TDP1 inh: 0%; Six1-Eya2 blk: 3; IL1B secr inh: 5
